# aSyn 5UTR act: Activators via SNCA 5'UTR binding, MLPCN. alpha-synuclein 5'UTR reporter, activators screen. activity score, % (tested at 7.5 µM), hits read low. 300,000 compounds, 7.1% hits. AID 1814, 2009; in the data active = activity score below about -60%
# * hit, by the source's call. These entries were drawn from the full list.
SMILES,aSyn 5UTR act
Cc1ccccc1NC(=S)N=Nc1c(O)n(C)c2ccc(S(=O)(=O)N3CCOCC3)cc12,78
Cc1ccc(-c2cc3c(N=O)c4ccccc4c-3n[nH]2)cc1,92
Cc1ccc(-c2nnc(COC(=O)c3cccs3)o2)cc1,-64*
COc1ccc(-c2nc(-c3ccc(NC(=O)c4ccc(Br)o4)cc3)no2)cc1OC,-136*
CC1CCN(c2oc(-c3cccc4ccccc34)nc2C#N)CC1,-142*
CCc1c(C)nc2cc(-c3ccc(OC)cc3)[nH]n2c1=O,-156*
Cn1c(CCNC(=O)c2ccco2)nc2cc(NC(=O)c3ccccc3)ccc21,-91*
O=[N+]([O-])c1ccc(-c2nc(C(Cl)Cl)c3ccccc3n2)cc1,129
Brc1ccccc1OCCOc1cccc2cccnc12,-72*
COc1ccc(-c2csc(NC(=O)c3ccccc3NS(=O)(=O)c3ccc(F)c(F)c3)n2)cc1,74
Nc1c(C(=O)Nc2ccc3c(c2)OCCO3)nnn1Cc1cccc(Cl)c1,-153*
CC(C)CNC(=O)c1cc(-c2ccco2)on1,-137*
C/C(=N\OC(=O)c1ccc(F)cc1)c1sc(-c2ccccc2)nc1C,-158*
CCOC(=O)c1[nH]c2ccc(C)cc2c1N,-234*
CCCCNC(=O)c1cc(-c2ccc(F)cc2)on1,-592*
O=C(NNC(=S)Nc1ccccc1)Nc1ccccc1,-92*
Cc1cc(-c2n[nH]c(=S)o2)c(C)n1-c1ccccc1,-144*
O=C1Nc2cc(C(=O)NCCCN3CCCC3)ccc2S/C1=C\c1ccccc1,-94*
CC(C)(C)n1cnc2cc(NCc3cccs3)ccc21,-102*
CC(C)(C)c1nnc(NC(=O)c2ccc(Cl)nc2)s1,-126*
CCOc1ccc(-c2cc(CCCC(=O)NCCCOC)no2)cc1,87
O=C1N=C(N2CCCCC2)S/C1=C\c1ccc(Br)cc1,-128*
O=C(Nc1cccc(F)c1)c1ccc2c(c1)OCCO2,-111*
CCCn1c(NCc2cc(OC)ccc2OC)nc2ccccc21,-98*
CCC(=O)Nc1ccc2c(c1)ncn2-c1ccccc1,-75*
SMILES,aSyn 5UTR act
CC1CCc2sc(C(=O)NCc3ccccn3)cc2C1 (stereo not drawn),-112*
O=C(NC1CCCCC1)C(=S)NCc1ccccc1,-71*
Cc1ccc(C(=O)Nc2sc3c(c2C#N)CCCCC3)cc1C,-191*
Cc1ccc(N=Cc2cc(C)n(C3CCCC3)c2C)cc1,-155*
O=C(NCCc1ccc(Cl)cc1)c1ccc2c(c1)OCO2,-121*
CCOC(=O)N1CCN(c2ncnc3c2cnn3-c2ccc(Cl)cc2)CC1,-86*
COc1cc(/C=N/Nc2nc3ccccc3s2)cc([N+](=O)[O-])c1O,-100*
Cc1ccc2[nH]c(C(=O)N/N=C/c3ccc([N+](=O)[O-])cc3)c(C)c2c1,-63*
C(=N\Nc1ccccn1)/c1c[nH]c2ccccc12,-114*
COc1ccc(N2C(=O)c3ccccc3C2O)cc1 (stereo not drawn),-79*
COc1ccc(NC(=O)c2ccc3ccccc3c2)cc1,-92*
COc1cccc(COc2ccc3ccc(=O)oc3c2)c1,-139*
Cc1cs/c(=N\N=C\c2cccc([N+](=O)[O-])c2)n1Cc1ccco1,-97*
O=C1N=C(N2CCCCC2)S/C1=C/C1=Cc2ccccc2OC1,-103*
O=C(Nc1cccc(O)c1)c1ccc(C(F)(F)F)cc1,-166*
CC(C)CC(NC(=O)CNC(=O)C1O[C@@H]2OC(C)(C)O[C@@H]2[C@H]2OC(C)(C)O[C@@H]12)C(=O)O (stereo partly drawn),-84*
O=C(Nc1ccccc1)Nc1cccn(Cc2c(F)cccc2Cl)c1=O,-103*
COc1ccc(S(=O)(=O)n2ccc(-c3cnc(-c4ccccc4)s3)n2)cc1,-140*
C/C(=N\Nc1ncnc2sc(C)c(C)c12)c1ccccn1,105
C=CCNc1nc(N)c(C(=O)Nc2cc(C)on2)s1,-111*
Cc1ccc(-n2c(N)c(C(=O)Nc3c(C)n(C)n(-c4ccccc4)c3=O)c3nc4ccccc4nc32)cc1C,74
O=c1c(C=Nc2cccc(C(F)(F)F)c2)c[nH]n1-c1cccc(Cl)n1,-65*
C/C(N)=C(/C#N)C(=O)CSc1nn(-c2ccc(Cl)cc2)c(=S)s1,-74*
O=C(Nc1nc(-c2ccc3c(c2)OCCO3)cs1)c1ccco1,-77*
CN1C(=O)C2(Oc3ccccc3C3CC(c4ccccc4)=NN32)c2ccccc21 (stereo not drawn),-164*
SMILES,aSyn 5UTR act
COc1ccc(-c2nc3ccccn3c2NCc2ccc3c(c2)OCO3)cc1,-91*
O=C1N=C(N2CCCCC2)SC1=C1CCCCC1,-89*
CCOc1ccccc1-c1nc(-c2ccc(NC(=O)c3ccc(Br)o3)cc2)no1,-136*
CCN=C1S/C(=C\c2ccc(O)c(OCC)c2)C(=O)N1CC,68
O=C(Nc1nnc(CCc2ccccc2)s1)c1ccccc1,-91*
Nc1cccc(C(=O)OCC(=O)c2ccccc2)c1,-86*
C/C(=N\Nc1nc2ccccc2[nH]1)c1ccc2c(c1)OCCO2,-88*
CCn1c(C)nc2cc(C(=O)N/N=C(\C)c3ccccc3O)ccc21,-143*
Fc1cccc(CSc2ccc(-c3ccco3)nn2)c1,-176*
Brc1ccc2ncnc(NCc3ccco3)c2c1,-64*
CC(=O)O[C@H]1C(=O)[C@]2(C)[C@H]([C@H](OC(=O)c3ccccc3)[C@]3(O)C[C@H](OC(=O)[C@H](O)[C@@H](NC(=O)c4ccccc4)c4ccccc4)C(C)=C1C3(C)C)[C@]1(OC(C)=O)CO[C@@H]1C[C@@H]2O,95
CCOC(=O)CNc1c(-c2ccc(O)cc2)nc2ccc(Cl)cn12,-68*
O=C(/C=C/c1ccccc1)NC(=S)Nc1ccc(N2CCOCC2)cc1,-79*
Cc1cc(C)nc(Nc2nc3ccccc3[nH]2)n1,-109*
S=c1[nH]nc(C2CCCCC2)n1/N=C/C(Cl)=C\c1ccccc1,-75*
CC1CCC(NC(=O)Cn2ncc3ccccc32)CC1 (stereo not drawn),-113*
COCc1cc(C)nc2sc(C(=O)Nc3cccc(OC)c3)c(N)c12,-192*
CCCOc1cccc(C(=O)Nc2ccc3c(c2)OCCO3)c1,-62*
Brc1ccc(-c2cnc(-c3cccs3)o2)cc1,-171*
COc1cccc(NC(=O)c2ccnc(N3CCC(C(=O)NCc4ccccc4OC)CC3)c2)c1,-95*
N/C(=N\OC(=O)COc1cc(Cl)c(Cl)cc1Cl)c1ccccn1,-150*
O=C(CCCc1ccccc1)N1CCN(C2CCCCC2)CC1,-115*
Cc1ccc(C(=O)N/N=C\c2ccccc2[N+](=O)[O-])cn1,-111*
Cn1ncc([N+](=O)[O-])c1C(=O)Nc1ccc(-c2nc3ccccc3[nH]2)cc1,-159*
O=C(NC1CCCC1)c1cc(-c2ccccc2O)on1,-77*
SMILES,aSyn 5UTR act
CC1(C)CC(=O)c2c(nc(SCC(=O)Nc3nsc(-c4ccccc4)n3)c(C#N)c2-c2ccccc2)C1,74
CCn1c(C)nc2cc(C(=O)N/N=C/c3ccccc3)ccc21,-83*
Fc1ccccc1/C=N/Nc1nc(-c2ccccn2)nc2ccccc12,81
COc1ccc2ccccc2c1/C=N/Nc1cccc(C(=O)O)c1,-108*
Cn1c(O)c(N=Nc2ccccc2[N+](=O)[O-])c2ccccc21,-65*
Cc1ccc2[nH]c(-c3ccccc3)cc(=O)c2c1,89
O=C(CNC(=S)NC(=O)C1CCCCC1)c1ccccc1,-126*
CC(C)=CC(=O)Nc1nnc(-c2ccccc2)s1,-187*
O=C(NCCc1ccccc1)c1coc(=O)c(Br)c1,-77*
CCC(C)NC(=O)c1cc2cc3ccc(OC)cc3nc2s1 (stereo not drawn),-131*
Cc1nc(NC(=O)c2csc3ccccc23)sc1C,-141*
Clc1ccc(-c2nc3ccccc3[nH]2)cn1,-63*
Cc1cc(C)nc(N/N=C/c2ccccc2OCc2ccc(Br)cc2)n1,-144*
COc1ccc(-c2cnnc(N/N=C/c3ccc(O)c(OC)c3)n2)cc1,-95*
C=CCNc1nc(-c2ccc(O)c(C(N)=O)c2)cs1,-78*
Cc1cccc(N/N=C/c2ccncc2)c1,-109*
O=C(c1cc(-c2ccc(Cl)cc2Cl)on1)N1CCOCC1,80
O=C(CNC(=O)c1ccco1)Nc1ccc(Cl)cc1,-70*

# Screening results deposited in PubChem by Broad Institute.
